From PubChem BioAssay AID2685 (National Center for Advancing Translational Sciences (NCATS), 2010) come the findings set out here.

SMILES strings stand for the structures. The campaign covered roughly 320,000 compounds. About 2,100 (0.66%) were called active. Not shown: some 53% with an inconclusive outcome. Calls follow the shape of the dose curve; as a rule, active = well fitted inhibition curve with a large enough effect in the signal ratio, with a control signal flat (not every such curve was filed as active); inconclusive = small, poorly fitted or top-dose-only effect, or effect the other way, or a change in a side signal; inactive = flat fitted curve, though single readings scatter; the % refers to the signal ratio. For the sample, actives were picked, then their nearest neighbours and some compounds at random.
Potency is read from the fitted curve at half-maximal effect.

The experiment is described as follows: qHTS Assay for Lipid Storage Modulators in Drosophila S3 Cells.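 As to cell number change: cells counted by Cell Tracker Red CMTPX staining in the red channel.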 As to lipid storage change, negative = inhibition: % is scaled to controls: 0 for no effect and ±100 for the full control effect. The conditions noted are these: BODIPY lipid droplet fluorescence, 18-24 h, cells fed with added oleic acid; cell number change: measured here: cell count max response; series mostly up to 46.1 µM; lipid storage change, negative = inhibition: at the top concentration. The procedure, abridged: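 Laser-scanning cytometry quantifies lipid droplet accumulation (500–530 nm total intensity; droplet/cell object ratio) in oleic acid-fed (400 uM added) Drosophila S3 cells treated with a concentration series. 20 uM Triacsin C defined 100% inhibition.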
Regarding `CCOC(=O)N1CCN(C(=O)CCc2cc(OC)c(OC)c(OC)c2)CC1`, the compound was called inactive and the cell number change was 18.4%.

Turning to `COc1ccc(-c2nc(CSCC(=O)N3CCC(C(N)=O)CC3)c(C)o2)cc1OC`, the “lipid storage change, negative = inhibition” value was 14.4% (inactive) and the cell number change is -1.8%.

Turning to `CC(=O)Nc1cccc(NC(=O)C(C)N2c3cccc4cccc(c34)S2(=O)=O)c1` (stereo unspecified), the compound was classed as inactive and the cell number change came to 20.8%.

Consider `CN1CCN(CC(=O)Nc2nc(-c3c[nH]c4ccccc34)cs2)CC1`, for which the “lipid storage change, negative = inhibition” value is 17.6% (inactive) and the cell number change was -11.4%.

Consider `Cc1ccccc1OCC(=O)OCC(=O)NC1CCCCCC1`, for which the cell number change was -24.2% and the outcome was “inactive [at 0.0737 µM]”.

Consider `Cc1ccc(S(=O)(=O)c2nnn(-c3cccc(F)c3)c2N)cc1`, for which the “lipid storage change, negative = inhibition” value was 1.42% (inactive) and the cell number change was -21.1%.

For the compound `CCCc1nc(NCCO)c(C#N)c2c1CCCC2`, the “lipid storage change, negative = inhibition” value is 7.13% (inactive) and the cell number change is 7.48%.

As for `CC(C)CCN1CC(C(=O)NC(C)C)CC1=O` (stereo unspecified), the “lipid storage change, negative = inhibition” value is 1.74% (inactive) and the cell number change worked out at -5.32%.

Turning to `O=C(c1ccccc1)N1CCN(S(=O)(=O)N2CCCCCC2)CC1`, the outcome was inactive and the cell number change was found to be 22.9%.

For the compound `CSCC[C@H](NC(=O)COc1ccc(Cl)cc1)C(=O)N1CCC2(CC1)NCCc1[nH]cnc12`, the result was inactive.

For the compound `COc1ccc2c(c1)C(C)=CC(C)(C)N2S(=O)(=O)c1ccc(C)cc1`, the “lipid storage change, negative = inhibition” value was 8.71% (inactive) and the cell number change was determined as 5.92%.

Consider `Cc1cccc(CN2CCC(C(=O)Nc3cccc(-c4cccc(F)c4)c3)CC2)n1`, for which the compound was called inactive.

For the compound `OCC1(CCc2ccccc2)CCN(Cc2cnc(N3CCCC3)s2)CC1`, the “lipid storage change, negative = inhibition” value was -4.43% (inactive) and the cell number change came out at -1.4%.

On to `O=C(CCC(=O)NNC(=O)COc1ccc(Br)cc1)NCc1ccccc1`, for which the “lipid storage change, negative = inhibition” value was -19.6% (inactive) and the cell number change turned out to be 6.5%.

As for `NCc1cc2c3c(c1)CCCN3CCC2`, the outcome was inactive.

In the case of `O=S(=O)(c1ccc(Cl)cc1)N1CCn2c1nc1ccccc12`, the compound was called inactive.

With `COc1cccc(N2CCN(CC(=O)Nc3ccnn3C3CCCC3)CC2)c1`, the Potency was 10.3 µM (active) and the cell number change amounted to -10.7%.

Regarding `c1ccc(-c2cncnc2)cc1`, the result was inactive and the cell number change was -19.5%.

As to `Cc1nc2ccccc2n1CCOc1ccc(F)cc1`, the “lipid storage change, negative = inhibition” value was 9.98% (inactive) and the cell number change is -21.4%.

With `Cc1[nH]c2ccccc2c1/C=N/NC(=O)c1cc(C(C)C)[nH]n1`, the “lipid storage change, negative = inhibition” value was -1.1% (inactive) and the cell number change was 17.7%.

As for `COc1cccc(C(c2c(NC(=O)c3ccco3)sc(C)c2C)N2CCOCC2)c1` (stereo unspecified), the Potency was 20.6 µM (active) and the cell number change is -13.8%.

For `CCc1ccc(NC(=O)C2=CC(c3ccc(OC)cc3)=NS(=O)(=O)N2C)cc1`, the Potency is 10.3 µM (active) and the cell number change came to -11.3%.

In the case of `Cc1cc(C)c(-c2csc(NC(=O)/C=C/c3cccs3)n2)c(C)c1`, the Potency was 16.4 µM (active) and the cell number change was -27.5%.

As for `Nc1nc(N)nc(-c2cc([N+](=O)[O-])ccc2O)n1`, the “lipid storage change, negative = inhibition” value is 0.171% (inactive) and the cell number change was -17.3%.

As for `CCN(CC)S(=O)(=O)c1ccc(N2CCOCC2)c(NS(=O)(=O)c2ccc(C)c(C)c2)c1`, the “lipid storage change, negative = inhibition” value was -10.2% (inactive) and the cell number change turned out to be 16%.

`Cc1cc(C)cc(NC(=O)C(=S)NCc2ccccc2)c1`: the “lipid storage change, negative = inhibition” value was -0.376% (inactive) and the cell number change is 9.48%.

As for `CCCCCCC(=O)Nc1nc(C)c(-c2csc(Nc3ccc(Cl)cc3)n2)s1`, the result was inactive.

With `O=C(C1=C(O)C(=O)N(Cc2ccco2)C1c1cccc(Cl)c1)c1ccco1` (stereo unspecified), the “lipid storage change, negative = inhibition” value was -28% (inactive) and the cell number change is 15%.

Regarding `O=C(Nc1c2c(nn1-c1ccc(F)cc1)CS(=O)(=O)C2)c1ccc(S(=O)(=O)N2CCOCC2)cc1`, the “lipid storage change, negative = inhibition” value was -1.48% (inactive) and the cell number change worked out at -2.12%.

With `CC(C)CCNC(=O)C1CCC(=O)N1CCc1ccccc1` (stereo unspecified), the “lipid storage change, negative = inhibition” value is 1.46% (inactive) and the cell number change came out at 19.8%.

For the compound `Cn1c(CC(=O)Nc2cccc(Cl)c2Cl)nnc1SCC(=O)NC1=NCCS1`, the call was inactive and the cell number change is 10.7%.

In the case of `COC(=O)N1[C@H](Cc2ccccc2)C=C[C@]1(C)C(=O)NCc1ccccn1`, the “lipid storage change, negative = inhibition” value was -3.63% (inactive) and the cell number change is 11.5%.

Regarding `CC(Oc1cccc(Cl)c1)C(=O)Nc1ccccc1N1CCCCC1` (stereo unspecified), the “lipid storage change, negative = inhibition” value was -4.15% (inactive) and the cell number change was 7.85%.

Regarding `CCOc1ccc(Cl)cc1S(=O)(=O)N1CCCC1`, the compound was called inactive and the cell number change is 23.3%.

For `CC1(C)CCC(C)(C)NC(=S)N1`, the “lipid storage change, negative = inhibition” value is -0.404% (inactive) and the cell number change was -5.67%.

As to `O=C(NCc1ccccc1)C1C2C=CC3(CN(Cc4cccnc4)C(=O)C13)O2` (stereo unspecified), the result was inactive and the cell number change is -20%.

Regarding `CC(=O)c1cccc(NCC(=O)Nc2cccc(S(=O)(=O)N3CCCCC3)c2)c1`, the “lipid storage change, negative = inhibition” value was 24.6% (inactive) and the cell number change stood at 13.3%.

Take `CN(C)N1C(=O)CC(C)(c2ccc([N+](=O)[O-])cc2)C1=O` (stereo unspecified): the “lipid storage change, negative = inhibition” value is -2.1% (inactive) and the cell number change is -4.15%.

Regarding `COc1ccc(-c2nc(C(=O)NCC3CCCO3)cc3c2[nH]c2ccccc23)cc1` (stereo unspecified), the “lipid storage change, negative = inhibition” value is -81.9% (inactive) and the cell number change stood at -11.3%.

For the compound `C/C(=C\C=C(C#N)C#N)c1cc(C#N)c(N)o1`, the Potency was 16.4 µM (active) and the cell number change was found to be -22.3%.

Consider `O=C(Nc1cc2c(cc1Br)OCCO2)c1cccnc1`, for which the call was inactive and the cell number change was -16.4%.

As for `O=C(C1=C(O)C(=O)N(c2ncccn2)C1c1cccc(Cl)c1)c1ccco1` (stereo unspecified), the Potency was 6.51 µM (active) and the cell number change is 5.29%.

On to `CCOC(=O)C(NC(=O)NC1CCCCC1)(c1ccccc1)C(F)(F)F` (stereo unspecified), for which the Potency is 7.31 µM (active) and the cell number change was -7.07%.

Take `CCCCNCCOCCSc1ccc(Cl)cc1`: the “lipid storage change, negative = inhibition” value is -18.9% (inactive) and the cell number change stood at -17.4%.

`CC[n+]1c(C)n(-c2ccccc2)c2ccc(C(=O)OC)cc21`: the call was inactive and the cell number change was 6.2%.

For the compound `O=C(NCCc1ccccc1)C(=O)NN=C1CCCC1`, the Potency was 29.1 µM (active) and the cell number change was found to be 6%.

Turning to `COc1ccc(C(C(=O)NC2CCCC2)N(Cc2cccnc2)C(=O)Cc2cccs2)c(OC)c1` (stereo unspecified), the Potency was 7.31 µM (active) and the cell number change was -10.9%.

`CCOCCCn1c(SCC(=O)NC(C)(C)C)nc2ccccc2c1=O`: the “lipid storage change, negative = inhibition” value was 29.5% (inactive) and the cell number change was -4.14%.

On to `CC(C)CNS(=O)(=O)c1ccc(OCC(=O)Nc2ccc3c(c2)OCCO3)cc1`, for which the “lipid storage change, negative = inhibition” value is 22.1% (inactive).

As to `CCC1C(=O)N=C(SCC(=O)Nc2ccc(S(N)(=O)=O)cc2)NC1=O` (stereo unspecified), the Potency was 6.51 µM (active) and the cell number change is -37.4%.

Turning to `NC(=O)c1ccc(Oc2ccc3c(c2)CCC3)c([N+](=O)[O-])c1`, the Potency was 2.91 µM (active) and the cell number change is -16.2%.
